The text below walks through data of PubChem BioAssay.

Assay [1] is described as follows: optical density shifts of acrAB sulA E. coli – strain DRC41, OD650, 48 h, E. coli filamentation inducer project, primary screen (AID 1152).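 Note: E. coli MC1000 strain DRC41 lacking acrAB efflux pump and sulA.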 As to conditions: higher = more signal, called active from +8 up or from −8 down.
Assay [2] can be described thus: probe aLefty1 binding on compound microarray – biochemical, small-molecule microarray, 635/667 nm fluorescence, primary screen (AID 1153).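 Note: score merges spot fluorescence with signal-to-noise ratio from the scanned slide images.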 The settings on record: higher = more signal.
A short description of assay [3]: plasmodial surface anion channel blockers, osmotic lysis – cell-based, P. falciparum Indochina, OD700, 1 h, primary screen (AID 1154). The settings on record: P. falciparum Indochina infected RBC osmotic lysis, higher = more signal, called active from +8 up or from −8 down.
Assay [4] is described as follows: plasmodial surface anion channel blockers, osmotic lysis – cell-based, P. falciparum Indochina, OD700, 2 h, primary screen (AID 1155).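 Note: lysis reports solute entry through the parasite surface anion channel PSAC.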 As to conditions: P. falciparum Indochina infected erythrocytes, higher = more signal, called active from +8 up or from −8 down.
Assay [5] can be described thus: changes in parasitized red cell lysis, either direction – P. falciparum Indochina, OD700, 3 h, PSAC antagonist project, primary screen (AID 1156). As to conditions: P. falciparum-infected erythrocytes, osmotic lysis, higher = more signal, called active from +8 up or from −8 down.
Assay [6] can be described thus: plasmodial surface anion channel blockers, osmotic lysis – cell-based, P. falciparum Indochina, OD700, 18 h, primary screen (AID 1157). As to conditions: P. falciparum Indochina infected erythrocytes, osmotic lysis OD700, 18 h; higher = more signal, called active from +8 up or from −8 down.
Assay [7] can be described thus: S6 kinase pathway phospho-S6 level changes – cell-based, A549, cytoblot, luminescence, serum-stimulated, primary screen (AID 1158).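 Note: serum-stimulated A549 lung adenocarcinoma cells; signal is phosphorylated S6 detected by cytoblot immunostaining with HRP secondary.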 The settings on record: 5 h, higher = more signal.
The target of assay [8] is NADPH oxidase 2 (Homo sapiens) (UniProt P04839). Kind of assay: compounds shifting NOX2 Amplex Red fluorescence – cell-based, HEK293-NOX2, PMA-stimulated, NOX inhibitor project, primary screen (AID 1159). Note: test concentration not given here. As to conditions: 45 min, higher = more signal, called active from +8 up or from −8 down.
NADPH oxidase 2 (Homo sapiens), sequence (P04839 whole entry, looked up): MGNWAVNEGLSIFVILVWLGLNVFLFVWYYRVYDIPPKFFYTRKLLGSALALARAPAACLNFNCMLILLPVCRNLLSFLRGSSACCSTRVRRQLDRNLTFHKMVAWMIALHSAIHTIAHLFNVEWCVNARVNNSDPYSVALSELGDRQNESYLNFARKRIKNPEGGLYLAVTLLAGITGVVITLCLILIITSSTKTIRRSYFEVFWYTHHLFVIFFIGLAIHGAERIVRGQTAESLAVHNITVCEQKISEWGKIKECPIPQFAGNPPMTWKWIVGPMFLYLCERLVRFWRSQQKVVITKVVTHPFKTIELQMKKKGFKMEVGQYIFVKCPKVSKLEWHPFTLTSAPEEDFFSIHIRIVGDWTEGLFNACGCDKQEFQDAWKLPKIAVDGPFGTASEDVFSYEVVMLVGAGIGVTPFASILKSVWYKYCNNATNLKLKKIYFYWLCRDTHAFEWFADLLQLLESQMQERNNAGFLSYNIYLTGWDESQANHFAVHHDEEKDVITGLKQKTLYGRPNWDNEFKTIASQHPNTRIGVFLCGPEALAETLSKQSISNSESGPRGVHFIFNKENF
Assay [9] concerns the target NADPH oxidase 4 (Homo sapiens) (UniProt Q9NPH5). Kind of assay: compounds shifting NOX4 Amplex Red fluorescence – cell-based, HEK293-NOX4, tetracycline-induced, NOX inhibitor project, primary screen (AID 1160). The settings on record: HEK293-NOX4, Amplex Red H2O2 fluorescence, 45 min; higher = more signal, called active from +8 up or from −8 down.
Assay [10] concerns the target NADPH oxidase 5 (Homo sapiens) (UniProt Q96PH1). Kind of assay: compounds shifting NOX5 Amplex Red fluorescence – cell-based, HEK293-NOX5, NOX inhibitor project, primary screen (AID 1161). As to conditions: HEK293-NOX5, ionomycin, 45 min, higher = more signal.
A short description of assay [11]: compound effects on lung adenocarcinoma cell viability – A549, calcein-AM fluorescence, 48 h, basal, profiling panel (AID 1162). Note: test concentration not given here. The settings on record: higher = more signal.
A short description of assay [12]: compound effects on differentiated 3T3-L1 adipocyte viability – cell-based, 3T3-L1 adipocytes, calcein-AM fluorescence, 48 h, basal, profiling panel (AID 1163). Note: test concentration not given here. As to conditions: 3T3-L1 adipocytes viability, higher = more signal.
Assay [13] in a line: compound effects on hepatocellular carcinoma cell viability – HepG2, calcein-AM fluorescence, 48 h, basal, profiling panel (AID 1164). Note: test concentration not given here. As to conditions: higher = more signal.
The nature of assay [14]: compound effects on multiple myeloma cell viability – MM1S, calcein-AM fluorescence, 48 h, basal, profiling panel (AID 1165).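 Note: viability of MM1S multiple myeloma cells under basal unstimulated conditions; test concentration not given here.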 The settings on record: higher = more signal.
Assay [15] can be described thus: calcein-AM signal in unstimulated myeloma cells – cell-based, calcein-AM fluorescence, 48 h, PK04 Diversity Set, profiling panel (AID 1166).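 Note: cells grown under basal conditions without added stimulus; test concentration not given here.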 The settings on record: RPMI8226 myeloma viability, higher = more signal.
The nature of assay [16]: JC-1 mitochondrial signal, unstimulated HepG2 cells – cell-based, JC-1 fluorescence, 24 h, 100 nL compound, profiling panel (AID 1167). Note: test concentration not given here. The settings on record: HepG2 mitochondrial potential, higher = more signal.
Assay [17] is described as follows: JC-1 mitochondrial signal, unstimulated adipocytes – cell-based, JC-1 fluorescence, 3T3-L1 adipocytes, 24 h, 100 nL compound, profiling panel (AID 1168). Note: test concentration not given here. The settings on record: JC-1 mitochondrial fluorescence, higher = more signal, called active from +8 up or from −8 down.
The nature of assay [18]: JC-1 mitochondrial signal, unstimulated myeloma cells – cell-based, JC-1 fluorescence, RPMI8226, 24 h, 100 nL compound, profiling panel (AID 1169). Note: test concentration not given here. The settings on record: JC-1 mitochondrial potential fluorescence, higher = more signal.
A short description of assay [19]: JC-1 mitochondrial signal, unstimulated MM1S myeloma – cell-based, JC-1 fluorescence, 24 h, 100 nL compound, profiling panel (AID 1170). Note: test concentration not given here. As to conditions: MM1S mitochondrial potential, higher = more signal.
Assay [20] can be described thus: resazurin metabolic signal in A549 cells – cell-based, resazurin fluorescence, 24 h, PK04 Diversity Set, profiling panel (AID 1171). Note: test concentration not given here. As to conditions: A549 viability, higher = more signal, called active from +8 up or from −8 down.

Activity calls are given as the source filed them.

NADPH oxidase 4 (Homo sapiens), sequence (Q9NPH5 whole entry, looked up): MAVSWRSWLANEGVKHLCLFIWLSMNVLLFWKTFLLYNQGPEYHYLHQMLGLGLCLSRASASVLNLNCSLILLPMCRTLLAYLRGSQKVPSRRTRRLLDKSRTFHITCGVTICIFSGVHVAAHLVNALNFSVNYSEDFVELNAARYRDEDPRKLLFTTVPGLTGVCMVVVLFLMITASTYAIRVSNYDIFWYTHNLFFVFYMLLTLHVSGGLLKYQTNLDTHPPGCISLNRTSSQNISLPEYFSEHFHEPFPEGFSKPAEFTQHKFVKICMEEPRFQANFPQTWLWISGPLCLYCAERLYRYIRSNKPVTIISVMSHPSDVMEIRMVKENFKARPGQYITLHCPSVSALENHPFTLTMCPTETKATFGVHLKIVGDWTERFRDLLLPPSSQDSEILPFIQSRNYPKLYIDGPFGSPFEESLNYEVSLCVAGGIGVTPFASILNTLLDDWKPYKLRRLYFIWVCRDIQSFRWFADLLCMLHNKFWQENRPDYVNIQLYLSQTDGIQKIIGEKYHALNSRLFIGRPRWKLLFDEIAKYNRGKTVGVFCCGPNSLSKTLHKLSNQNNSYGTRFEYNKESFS
NADPH oxidase 5 (Homo sapiens), sequence (Q96PH1 whole entry, looked up): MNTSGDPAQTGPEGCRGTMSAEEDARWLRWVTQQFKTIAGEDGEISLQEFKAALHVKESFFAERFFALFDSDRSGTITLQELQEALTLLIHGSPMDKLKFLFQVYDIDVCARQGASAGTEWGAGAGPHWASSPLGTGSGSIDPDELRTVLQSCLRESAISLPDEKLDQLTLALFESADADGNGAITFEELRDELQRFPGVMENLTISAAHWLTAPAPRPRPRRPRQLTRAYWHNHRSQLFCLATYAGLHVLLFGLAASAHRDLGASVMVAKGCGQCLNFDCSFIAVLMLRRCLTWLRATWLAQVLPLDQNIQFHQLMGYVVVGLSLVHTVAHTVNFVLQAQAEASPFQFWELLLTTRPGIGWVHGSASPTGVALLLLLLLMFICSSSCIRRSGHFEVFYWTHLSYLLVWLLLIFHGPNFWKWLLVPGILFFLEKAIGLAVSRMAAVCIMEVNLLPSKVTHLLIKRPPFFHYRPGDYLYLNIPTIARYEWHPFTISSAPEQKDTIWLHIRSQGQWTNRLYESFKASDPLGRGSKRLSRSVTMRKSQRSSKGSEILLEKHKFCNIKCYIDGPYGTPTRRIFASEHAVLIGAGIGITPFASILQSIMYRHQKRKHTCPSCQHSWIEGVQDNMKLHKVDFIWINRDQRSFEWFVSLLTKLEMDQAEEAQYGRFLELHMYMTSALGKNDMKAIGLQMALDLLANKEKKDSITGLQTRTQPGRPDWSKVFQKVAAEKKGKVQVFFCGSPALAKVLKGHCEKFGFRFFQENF

For `CO[C@@H]1COC(=O)[C@H](COCc2ccccc2)NC(=O)CC=C[C@@H](C)[C@H](OC)COC(=O)[C@H](COCc2ccccc2)NC(=O)CC=C[C@H]1C`, the z-score is -0.207 (inactive) in [1]; -0.279 (inactive) in assay [3]; -0.562 (inactive) in assay [4]; -0.646 (inactive) in [5]; -1.73 (inactive) in assay [6]; 0.37 in [7]. Moreover, the z-score in [8] is 1.15 (inactive); in [9] it was 0.931 (inactive); in assay [10], 0.314; in [11], 0.404; in [12], 0.67; in [13], -0.0841. Also, the z-score in assay [14] is 0.0234; in assay [15], 0.711; in [16], 0.849; in assay [17] it was 1 (inactive); in [18], 0.525; in assay [19], 0.178. In [20], the z-score is 0.296 (inactive). Further, in [2], the composite z-score amounted to 0.113.
Consider `C#CCCCON=C1C[C@@H](O)[C@@H](O)[C@@H]2[C@@H]3C(=O)N(Cc4ccc5c(c4)OCO5)C(=O)[C@@H]3CC[C@H]12`, for which the z-score was 0.324 (inactive) in assay [1]; -0.852 in assay [7]; -0.275 (inactive) in [8]; 0.911 (inactive) in assay [9]; -0.124 in assay [10]; 0.391 in assay [11]. In addition, the z-score in assay [12] was -0.027; in [13], -0.464; in assay [14] it was 0.484; in assay [15], 0.0196; in [16] it was -0.537; in [17], -0.0334 (inactive). The values for the z-score in [18], in assay [19] and in assay [20] were -0.427, -0.778 and 0.495 (inactive), respectively. In assay [2], this compound gave a composite z-score of -0.161.
As to `CCCN1C(=O)[C@@]2(CCS(=O)(=O)c3ccccc3)N=C(c3ccc(OCCCO)cc3)O[C@H]2c2ccccc21`, the z-score is 0.33 (inactive) in assay [1]; 34.1 (active) in [3]; 32.4 (active) in assay [4]; 1.93 (inactive) in assay [5]; 3.19 (inactive) in assay [6]; 0.43 in [7]. The z-score was -2.38 (inactive) in assay [8]; -0.683 (inactive) in assay [9]; -1.74 in assay [10]; -1.3 in assay [11]; 2.41 in assay [12]; -0.64 in [13]. Further, the z-score in assay [14] was -0.454; in assay [15], -3.68; in assay [16] it was 0.241; in assay [17] it was 0.535 (inactive); in assay [18] it was -1.31; in [19] it was -0.148. Moreover, the z-score in [20] was -1.33 (inactive). For the same compound, the composite z-score in assay [2] amounted to 0.498.
For the compound `CN1CCC(CCCO)=CC1C1CC1` (stereo unspecified), the z-score was 1.08 (inactive) in [1]; -0.369 (inactive) in [3]; -1.58 (inactive) in assay [4]; -1.01 (inactive) in assay [5]; -1.9 (inactive) in assay [6]; 0.591 in assay [7]. Besides, the z-score in assay [8] is 0.575 (inactive); in assay [9] it was -0.0075 (inactive); in assay [10], 0.0296; in assay [11] it was 0.4; in [12], 0.852; in [13], -0.879. Besides, the z-score in assay [14] is -0.833; in assay [15] it was 0.174; in [16], 1.32; in assay [17], 0.57 (inactive); in assay [18] it was 0.201; in [19], 0.389. The z-score in assay [20] is -0.0682 (inactive). The compound also displayed a composite z-score in assay [2] of -0.0984.
For `C=C(COC)/C(=C/C[C@@H](OC(C)=O)c1cccc(OCCO)c1)c1cc(C(=O)OC)ccc1OC`, the z-score in assay [1] was 1.37 (inactive); in assay [3], 15.7 (active); in assay [4], 0.098 (inactive); in [5], 0.363 (inactive); in assay [6], -1.44 (inactive); in assay [7] it was -0.316. The z-score was 1.51 (inactive) in [8]; 1.28 (inactive) in assay [9]; -1.1 in assay [10]; 1.1 in assay [11]; -0.412 in assay [12]; 0.409 in assay [13]. The z-score in assay [14] is -1.29; in [15], 0.0922; in [16], 3.3; in assay [17], 1.2 (inactive); in assay [18], 0.127; in [19], -0.466. The z-score in assay [20] was 1.49 (inactive). The compound also registered a composite z-score in assay [2] of 0.0319.
For the compound `CCCCCCc1nc(-c2cc(C)c(OC)c(C)c2)cc2c1[Si](C(C)C)(C(C)C)O[C@H]2c1ccccc1`, the z-score in [1] is -0.548 (inactive); in [3] it was 1.31 (inactive); in assay [4], -0.0446 (inactive); in assay [5] it was 1.06 (inactive); in [6], 0.0157 (inactive); in [7], 0.561. Further, the z-score in [8] was -0.313 (inactive); in assay [9], -1.16 (inactive); in [10] it was -2.07; in assay [11], 0.723; in assay [12], -0.185; in assay [13], -0.59. In addition, the z-score in assay [14] is -0.0523; in assay [15], -0.942; in [16] it was 0.201; in [17], -0.152 (inactive); in [18], 0.77; in assay [19], -0.683. In addition, in assay [20], the z-score was 0.732 (inactive). The composite z-score in [2] is -0.0989.
